High-throughput results: PubChem BioAssay, several laboratories
Shown are actives, neighbours in structure and some others; about 1.9% of the full set was active somewhere.
KLF5 inh – suppresses KLF5 promoter-driven expression | DLD-1 KLF5 promoter-luciferase reporter, luminescence | inhibition, % at 5 µM | 0.23% of 290,000 active | AID 1700;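 active means inhibition above a per-plate limit of that plate's mean compound inhibition plus 3 SD, cut at about 60% in these data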;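 further: higher means less KLF5 promoter-driven luciferase light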
BaF3 tox – reduces parental Ba/F3 cell viability, JAK2V617F counter-screen | CellTiter-Glo ATP luminescence | inhibition, % at 5.6 µM | 1.1% of 220,000 active;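 active means inhibition above a per-campaign cutoff, the mean inhibition of all tested compounds plus 3 SD, cut at about 27% in these data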
APP transl inh – APP translation inhibition; SH-SY5Y APP 5'UTR-luciferase reporter, luminescence; inhibition, % at 2 µM; 0.82% of 190,000 active; AID 1285;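 active means inhibition above a set limit, derived from the sample mean plus 3 SD, cut at about 45% in these data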
Ba/F3 V617F tox – reduce viability of Ba/F3 cells dependent on JAK2V617F. Ba/F3 EpoR-JAK2V617F viability, ATP luminescence. inhibition, % at 5.6 µM. 1.1% of 220,000 active. AID 1446;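 active means inhibition above the campaign mean plus 3 SD over all tested compounds, cut at about 24% in these data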;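 further: cytokine-independent growth of Ba/F3 cells driven by EpoR plus mutant JAK2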
IEC-6 cytotox – kills IEC-6 intestinal cells in KLF5 counter-screen; IEC-6 cytotoxicity, luminescence viability; inhibition, % at 5 µM; 0.78% of 290,000 active; AID 1825; in the data active means inhibition above about 22%
Large screens that a line does not name were inactive.

O=C(CCl)Nc1cccc(-c2cnc3ccccc3n2)c1	BaF3 tox 39, Ba/F3 V617F tox 73 (no result: APP transl inh)
CCOc1cc(/C=N/NC(=O)c2cccnc2)ccc1O	none (no result: APP transl inh)
COc1ccc(N/N=C(\C=N\O)C(=O)c2ccc(OC)cc2)cc1	APP transl inh 88
COc1ccc(OCC(=O)N2CCC(n3nccc3NC(=O)C3CC3)CC2)cc1	none (no result: BaF3 tox, APP transl inh, Ba/F3 V617F tox)
CN(C(=O)CSc1nnc(-c2ccccc2)o1)c1c(N)n(Cc2ccccc2)c(=O)[nH]c1=O	none
COc1ccc(NC(=S)/N=C(\N)Nc2nc(C)c3ccc(C)cc3n2)cc1	BaF3 tox 43.4
C=CCN(CC(=O)NCC1CCCO1)C(=O)CCC(=O)Nc1cc(C)on1 (stereo not given)	BaF3 tox 92.9
Cc1ccccc1N1C(=O)CC2(CCCC2)CC1=O	BaF3 tox 45
C/C(=C1/SC(N2CCCC2)=NC1=O)c1ccc(Br)cc1	BaF3 tox 28, Ba/F3 V617F tox 34
C(#Cc1ccccc1)C[N+]1(CC#Cc2ccccc2)CCCC1	BaF3 tox 71, Ba/F3 V617F tox 87
Cc1ccc(S(=O)(=O)NCCCN2CCOCC2)cc1C	none
COc1ccccc1OCC(=O)Nc1cccc(N(C)S(C)(=O)=O)c1	APP transl inh 55.5
COc1cccc(CN(C)C(=O)CNC(=O)c2ccc3c(c2)OCO3)c1OC	none (no result: BaF3 tox, APP transl inh, Ba/F3 V617F tox)
COc1ccc(OCC(=O)OCC(=O)NCc2ccc(F)cc2)cc1	APP transl inh 64
COc1ccc(-c2csc(NC(=O)c3ccccc3NS(=O)(=O)c3ccc(F)c(F)c3)n2)cc1	KLF5 inh 77.8, BaF3 tox 102.7, Ba/F3 V617F tox 99.7, IEC-6 cytotox 57.6
Cc1cccc(NC(=O)CSc2nnnn2-c2ccc3c(c2)OCCO3)n1	none
CCCCSc1nc2sc3c(c2c(=O)n1-c1ccccc1)CCN(C)C3	none (no result: BaF3 tox, APP transl inh, Ba/F3 V617F tox)
CCCCCOc1ccc(/C=C/c2c([N+](=O)[O-])c(=O)n(C)c(=O)n2C)cc1	none (no result: BaF3 tox, APP transl inh, Ba/F3 V617F tox)
CN1C(=CC=C2C=C(I)C(=O)C(I)=C2)C(C)(C)c2ccccc21	BaF3 tox 33 (no result: APP transl inh)
CC(C)Oc1cccc(C2NC(=O)c3ccccc3O2)c1 (stereo not given)	none (no result: BaF3 tox, APP transl inh, Ba/F3 V617F tox)
O=C(CSc1ncnc2nc[nH]c12)c1ccc([N+](=O)[O-])cc1	Ba/F3 V617F tox 36 (no result: APP transl inh)
Cc1cc(N/C(=N\S(=O)(=O)c2ccc(F)cc2F)c2ccccc2)no1	APP transl inh 68
CC(C)c1ccc(C2C3=C(COC3=O)Nc3cc4c(cc32)OCO4)cc1 (stereo not given)	KLF5 inh 72, BaF3 tox 77, APP transl inh 95, Ba/F3 V617F tox 71, IEC-6 cytotox 90
COc1ccccc1-n1cnc2cc(NCc3cccs3)ccc21	BaF3 tox 73, APP transl inh 93, Ba/F3 V617F tox 73, IEC-6 cytotox 82
Cc1c(Cc2ccccc2)sc(/N=C/c2c(O)ccc3ccccc23)c1C(N)=O	none
Cc1ccc(S(=O)(=O)Nc2ccccc2C(=O)Nc2nc(-c3ccc(F)cc3)cs2)cc1	none
COC(=O)c1ccc(/C=C2/SC(=S)N(CCCC(=O)Nc3ccccn3)C2=O)cc1	none
COc1ccc(CN(C)Cc2nc(Cc3cccc(F)c3)no2)c2cccnc12	BaF3 tox 62, Ba/F3 V617F tox 46
CCOC(=O)C1CCCN(Cc2cc(=O)oc3cc(C)ccc23)C1 (stereo not given)	none
O=C(OCC(=O)N1CCCC1)c1cc(Cl)ccc1Cl	none (no result: BaF3 tox, APP transl inh, Ba/F3 V617F tox)
Cc1[nH]nc2c1C(c1ccccn1)N(c1ccc(Br)cc1)C2=O (stereo not given)	BaF3 tox 95.5
O=C(O)CNC(=O)c1ccccc1Br	none
O=C(O)CCCCCNS(=O)(=O)c1cccc2c1C(=O)c1ccccc1C2=O	IEC-6 cytotox 26
Cc1nc(NC(=O)c2ccccc2)sc1-c1csc(N)n1	BaF3 tox 69, Ba/F3 V617F tox 61
COC(=O)c1[nH]c2ccc(F)cc2c1NS(=O)(=O)c1ccc(OC)cc1	BaF3 tox 61, APP transl inh 89, Ba/F3 V617F tox 81, IEC-6 cytotox 52
CCC(Cc1ccccc1)NS(=O)(=O)c1ccc2c(c1)NC(=O)CO2 (stereo not given)	none (no result: BaF3 tox, APP transl inh, Ba/F3 V617F tox)
CO/N=C\CC(=O)Nc1ccc(Oc2ccccc2)cc1	APP transl inh 68.5
C=CC[N+]1(CC#Cc2ccccc2)CCCC1	BaF3 tox 56, Ba/F3 V617F tox 46
CCOc1ccc(S(=O)(=O)N2c3ccccc3CC2C)cc1 (stereo not given)	BaF3 tox 76, APP transl inh 94, Ba/F3 V617F tox 77, IEC-6 cytotox 67
CC(=O)Nc1ccc(S(=O)(=O)NCCC(=O)NCC2COc3ccccc3O2)cc1 (stereo not given)	none (no result: BaF3 tox, APP transl inh, Ba/F3 V617F tox)
COc1ccc(C(=O)N/N=C/C(Br)=C/c2ccccc2)cc1	none
N=C(N)c1ccc(OCCCCCOc2ccc(C(=N)N)cc2)cc1	BaF3 tox 53, Ba/F3 V617F tox 63
COc1ccc(/C=C2/SC(=S)N(CCC(=O)O)C2=O)cc1	APP transl inh 50
CC(=O)c1sc(-c2ccc(F)cc2)cc1NS(=O)(=O)c1ccccc1	none (no result: APP transl inh)
CC(C)c1ccc(NS(=O)(=O)c2ccc3c(c2)NC(=O)CO3)cc1	none (no result: BaF3 tox, APP transl inh, Ba/F3 V617F tox)
O=C(C/C=N/OCc1c(Cl)cccc1Cl)c1cnc(-c2ccccc2)s1	BaF3 tox 72
O=C(COc1ccccc1)Nc1c2c(nn1-c1ccc(F)cc1)CS(=O)(=O)C2	none (no result: BaF3 tox, APP transl inh, Ba/F3 V617F tox)
CCCCCNC(=O)N[C@H](C(=O)O)C(C)C	BaF3 tox 89.9
COc1ccccc1-c1ccc(/C=C2\C=CC(=O)O2)o1	none (no result: APP transl inh)
CCc1ccc(/C=C2\SC(=S)N(CCCC(=O)Nc3ccccn3)C2=O)cc1	APP transl inh 51
CCCn1cnnc1CNC(=O)C1CCC(=O)N(CCc2ccc(OC)cc2)C1 (stereo not given)	none (no result: BaF3 tox, APP transl inh, Ba/F3 V617F tox)
O=[N+]([O-])c1cccc(-c2c[n+]3c(n2-c2ccccc2)SCC3)c1	BaF3 tox 65, Ba/F3 V617F tox 35
O=C1/C(=C/c2ccccc2[N+](=O)[O-])COc2ccccc21	APP transl inh 85.9
O=C(COc1ccc(Cl)cc1)Nc1ccc2c(c1)C(=O)NC2=O	none (no result: BaF3 tox, APP transl inh, Ba/F3 V617F tox)
O=C(CSc1ccc(-c2ccc(Br)cc2)nn1)NC1CCCC1	none (no result: BaF3 tox, APP transl inh, Ba/F3 V617F tox)
CCOC(=O)N1CCC(=NNC(=O)COc2ccc(OC)cc2)CC1	none
Cc1cc(C)c(C)c(S(=O)(=O)NCCCN2CCOCC2)c1C	BaF3 tox 90
O=C(NCCCCc1ccccc1)c1ccccc1	none
O=C(NNC(=O)c1cccnc1SCc1cccc([N+](=O)[O-])c1)c1ccccn1	APP transl inh 72
CCCC[C@@H](CNC)NC[C@H](NCCCCC1CCCCC1)C(C)C	none (no result: BaF3 tox, APP transl inh, Ba/F3 V617F tox)
O=c1c2ccccc2nc(N/N=C/c2c(O)ccc3ccccc23)n1O	BaF3 tox 74.4, APP transl inh 57.1, Ba/F3 V617F tox 92.5
O=C(c1cccc(OCc2ccccc2)c1)N1CCOCC1	none
CCCC(=NCCc1c(C)[nH]c2ccccc12)C1=C(O)CC(c2ccccc2)CC1=O (stereo not given)	APP transl inh 84
O=C(O)CNC(=O)c1ccc(NC(=O)/C(=C/c2ccccc2)NC(=O)c2ccccc2)cc1	none (no result: BaF3 tox, APP transl inh, Ba/F3 V617F tox)
O=C(Nc1ncccc1Cl)c1cc2ccccc2o1	none (no result: BaF3 tox, APP transl inh, Ba/F3 V617F tox)
